Hits are enriched below; roughly 19% of the tested compounds scored in any of these assays.
Chronic BCR inh – inhibitors of chronic active B-cell receptor signaling; ABC-DLBCL IkBa-CBG/CBR reporter, luminescence ratio, 4 h; Potency, µM (series often up to 46.1 µM), hits mostly inhibitors; actives 0.05% (n = 340,000); active = well fitted inhibition curve with a large enough effect in the signal ratio, with a control signal flat, not every such curve was filed as active; inconclusive = small, poorly fitted or top-dose-only effect, or effect the other way, or a change in a side signal; the % refers to the signal ratio
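Compounds up to 46 uM were incubated four hours with TMD8 cells whose green CBG68 luciferase is fused to IkappaBalpha; red CBR luminescence normalised the signal, and concentration-effect curves were fitted to fusion, red and ratio data.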
IL-1B inflam inh – blocks inflammasome-driven IL-1 beta release; AID 743279; actives 4.7% (n = 360,000); activity change, % at 57.5 µM; THP-1 LPS/ATP IL-1B secretion, AlphaLISA, 16 h; hits give low values; in the data active = activity change below about -50%; inconclusive = mostly about -30% to -49%
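THP-1 cells pretreated 1 hr with compounds (up to 57.5 uM final), then stimulated with LPS (250 ng/mL final) plus ATP (1.25 mM final); secreted IL-1B measured by AlphaLISA after 16 hr, decreased signal indicating inhibition.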
DT40 TDP1 no CPT – qHTS for Inhibitors of human tyrosyl-DNA phosphodiesterase 1 (TDP1): qHTS in cells in absence of CPT; DT40 Tdp1-/- hTDP1 cells, no CPT, ATP luminescence, 48 h; Potency, µM (top dose mostly 46.2 µM), usual class: inhibitors; actives 15% (n = 420,000); note: nearly all actives have a fitted effect of over 55% in size
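Cells were dispensed at 400 per well, compounds added by pin tool, plates incubated ≥48 hr at 37 °C, then CellTiter-Glo added for 30 min at room temperature before luminescence reading. Line: DT40 Tdp1-/- complemented with hTDP1; camptothecin omitted.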
MCF10A rerep – DNA re-replication induction in MCF 10a cells. actives 2.9% (n = 350,000). Potency, µM (doses to about 46.1 µM), actives largely listed as activators. MCF 10A DNA re-replication, Hoechst nuclear intensity, 48 h; note: nearly all actives have a fitted effect of over 50% in size
DT40 TDP1 CPT – DT40-hTDP1 cell growth loss with CPT. chicken DT40 Tdp1-/-;hTDP1 cells + 20 nM CPT, ATP luminescence, 48 h. Potency, µM (series often up to 46.2 µM), most hits filed as inhibitors. actives 12% (n = 420,000); note: nearly all actives have a fitted effect of over 55% in size
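Cell growth measured by CellTiter-Glo luminescence after a minimum 48 h, 37 C compound exposure with 20 nM CPT in Tdp1-knockout DT40 cells stably expressing hTDP1, seeded 400/well; qHTS titration format.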
SW480 rerep – inducers of DNA re-replication in SW480 colon cancer cells; SW480 DNA re-replication, Hoechst DNA content imaging, 48 h; Potency, µM (titrated, usually from 46.1 µM), hits mostly activators; actives 1.8% (n = 340,000); note: nearly all actives have a fitted effect of over 55% in size
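Cells (250 per well) received 23 nL compound or DMSO by pin tool and were kept 48 hr at 37 C, 5% CO2. Nuclei were then stained with Hoechst for 40 min and scanned for DNA content.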
Hits are given with their value; – = inactive; ? = inconclusive; · = no result shown; [ ] = dose if it differs, or a comment. Unless noted, calls come from the whole dose curve; as a rule, active = well fitted curve in the direction sought with a large enough effect; inconclusive = small, poorly fitted or top-dose-only effect, or another doubt; inactive = no such curve, though single readings can be large; an effect the other way counts as inactive or inconclusive.

SMILES	Chronic BCR inh	IL-1B inflam inh	DT40 TDP1 no CPT	MCF10A rerep	DT40 TDP1 CPT	SW480 rerep
CCCCNc1c(-c2ccc(OC)c(SC3CCCCC3)c2)nc2ccc(C)cn12	–	-58.8	8.2µM	7.31µM	5.8µM	–
Cc1ncc([N+](=O)[O-])n1S(=O)(=O)c1ccc2c(c1)OCCO2	·	–	–	–	–	–
CCCCC[n+]1cccc2c3ccccc3ccc21	–	-77	0.0073µM	–	0.52µM	–
O=C(C1=C[C@@H](c2ccc(Br)cc2)C[C@@H](OCCCCO)O1)N1CCN(Cc2ccccc2)CC1	–	–	5.8µM	?	6.51µM	–
CC(C)(C)C1CCc2nc(NC(=O)Cc3cn4ccsc4n3)sc2C1 (configuration not stated)	?	–	?	?	–	–
CC(=O)N1CCN(c2ccc(NC(=O)c3ccc4c(c3)OCCO4)cc2Cl)CC1	?	-88	?	?	?	–
O=C(Cn1nc(CNc2ccc(Br)cc2)[n+]2c1CCCCC2)c1ccc([N+](=O)[O-])cc1	?	-61	12µM	–	6.5µM	–
CNS(=O)(=O)c1cc(-c2nnc(N3CCOCC3)c3ccccc23)ccc1C	·	–	–	–	–	–
CCCn1cnnc1CNC(=O)[C@H]1O[C@@H](n2cnc3c(N)ncnc32)[C@H](O)[C@@H]1O	·	–	–	·	–	·
COc1ccc(S(=O)(=O)N2CCOCC2)cc1NC(=O)COC(=O)c1ccc([N+](=O)[O-])s1	–	–	–	–	–	–
Cc1ccc(NC(=O)c2cccc3c2C(=O)N(C2CCCCC2)C3)cc1	–	?	21µM	?	?	–
COc1cccc(CNS(=O)(=O)c2cc(Br)ccc2Br)c1	·	–	?	·	?	·
COc1ccccc1/C=C/c1ccnc2ccccc12	·	·	14µM	·	?	·
CCOC(=O)CC1(CCc2ccccc2)Oc2ccccc2O1	·	–	–	·	–	·
C=CCN(CC=C)Cc1cc(=O)oc2cc(OC)ccc12	·	–	?	·	?	·
COc1ccc(/C=c2\[nH]c(=O)/c(=C/c3ccc(OC)c(OC)c3)[nH]c2=O)cc1OC	·	·	–	·	–	·
O=C(CC1OC(=O)c2ccccc21)Nc1ccc(Cl)c(S(=O)(=O)N2CCCCC2)c1 (configuration not stated)	–	–	?	–	?	–
CCOc1ccc(OCC)c(S(=O)(=O)NCCOC23CC4CC(CC(C4)C2)C3)c1	–	–	13µM	?	?	–
CC(=O)c1cccc(NC(=O)CN2CCc3cc4c(cc3C2)OCCCO4)c1	–	–	?	?	?	?
O=C(c1ccc2c(c1)OCO2)[C@@H]1[C@@H]2C(=O)N(C3CCCCC3)C(=O)[C@@H]2C2c3ccccc3C=CN21 (some centres not stated)	?	–	16µM	–	?	–[9.22 µM]
COc1ccc(CN2CC[C@H]3C=CC[C@@H](C(=O)NC4CCCCC4)[C@H]3C2=O)cc1OC	·	·	–	·	–	·
COc1ccc(-c2nnc(SCCOc3ccccc3C)o2)cc1OC	·	·	18µM	·	?	·
Cc1ccc(C)c2[nH]c(=O)c(CN(CC3CCCO3)S(=O)(=O)c3ccc4c(c3)OCCO4)cc12 (configuration not stated)	–	–	16.4µM	–	?	–
CC1CCCCC1NC(=O)COC(=O)c1ccc2ncsc2c1 (configuration not stated)	–	–	–	–	–	–
CCCCCC(CC(=O)NO)C(=O)NC(C(=O)N1CCCC1CO)C(C)C (configuration not stated)	–	–	1.84µM	–	2.59µM	–
SMILES	Chronic BCR inh	IL-1B inflam inh	DT40 TDP1 no CPT	MCF10A rerep	DT40 TDP1 CPT	SW480 rerep
COc1ccccc1CCc1nnc(CCC(=O)NCC[C@@H]2C[C@@H]3C=C[C@H]2C3)o1	–	–	18.4µM	–	14.6µM	–
COc1ccc(NC(=O)c2ccc(-n3cccn3)c([N+](=O)[O-])c2)cc1	–	?	?	–	–	–
Cc1csc(NC(=O)/C=C/c2ccc3c(c2)OCO3)n1	?	–	?	18.4µM	?	–
Cc1cccc(C(=O)Nc2cccc(C(=O)N/N=C/c3ccccn3)c2)c1	?	–	?	–	–	?
Cc1ccc(C2C=C(c3ccccc3)Nc3nc(NS(=O)(=O)c4ccc(C)cc4)nn32)cc1 (configuration not stated)	–	·	?	·	?	·
CCOCCCNC(=O)NC(CCC(C)C)c1c(-n2cccc2)sc2c1CCN(C)C2 (configuration not stated)	·	·	16µM	·	16µM	·
COc1ccc(OC)c(C(c2nnnn2Cc2ccccc2)N2CCN(C3CCCCC3)CC2)c1 (configuration not stated)	–	–	?	–	18µM	–
c1ccc(CN2CCN(c3nc4ccccc4c4ccccc34)CC2)cc1	?	–	?	?	21µM	–
CC(C)(C)[C@H]1CCC(=O)N([C@H](CN=[N+]=[N-])Cc2ccccc2)CC1	–	–	20µM	–	14µM	–
O=C(NCc1ccc2c(c1)OCO2)c1nc(Cn2cc(Br)cn2)no1	–	–	–	–	–	–
O=C(CSc1nnc(Cc2ccccc2)o1)Nc1ccc(N2CCOCC2)cc1	?	–	–	–	–	–
O=[N+]([O-])c1ccc(S(=O)(=O)N2CCN(c3ccc(N4CCOCC4)nn3)CC2)cc1	?	–	–	?	–	–
CC(=O)N1CCN(c2ccc(Nc3ncnc4c3oc3ccccc34)cc2)CC1	?	-81	10µM	?	15µM	–[9.22 µM]
O=c1cc(N/N=C/c2ccccc2)[nH]c(=O)[nH]1	·	-99.1	4.61µM	?	4.11µM	?
CC(NCCC1(C(C)C)CCOC(C)(C)C1)c1cccs1 (configuration not stated)	–	–	?	–	–	–
CCC(C(=O)Nc1ccccc1)n1nc(-c2cc(C)ccc2C)ccc1=O (configuration not stated)	·	·	–	·	?	·
COC(=O)CSc1nnc([C@H](Cc2ccccc2)NC(=O)OC(C)(C)C)o1	–	–	–	–	–	–
Cc1cccc(NC(=O)CSc2n[nH]c(-c3ccncc3)n2)c1C	–	–	–	–	12µM	–
O=C(O)CCc1nc2cc(C(F)(F)F)ccc2n(Cc2ccccc2)c1=O	–	–	?	–	–	–

Screening data from PubChem BioAssay.
